Test results as given in PubChem BioAssay AID1159580 (chemical genetic matrix, 2015).
The campaign covered roughly 5,500 compounds. About 2,000 (36%) were called active. Inconclusive results (about 18%) are left out. No stated cut-off is given here; in the data, active means normalized growth mostly below about 0.91 (no sharp cut-off); inconclusive means no clear call, values can overlap the other calls; inactive means mostly above about 0.92. The list shows a part of the results.

Test: chemical genetic growth profiling, strain panel (AID 1159580);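 further: tested at 20 µM; growth read once vehicle control cultures reached saturation at 30 °C; 1 = growth at the plate median or of vehicle wells; lower values mean less growth of the strain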
Conditions: S. cerevisiae deletion strains, growth OD

Measured: normalized growth

CNCC(O)c1ccc(O)c(O)c1 (stereo not drawn)
inactive: locus YAL040C, strain CLN3, hits give low values 1.08 | locus YCL061C, strain MRC1 (second series), hits give low values 1 | locus YDR363W, strain ESC2, hits give low values 1.01 | locus YER002W, strain NOP16, hits give low values 1 | locus YGR078C, strain PAC10, hits give low values 1.02 | locus YGR229C, strain SMI1, hits give low values 0.982 | locus YJR075W, strain HOC1, hits give low values 1 | locus YMR263W, strain SAP30, hits give low values 1.01 | locus YMR307W, strain GAS1, hits give low values 1 | locus YNL175C, strain NOP13, hits give low values 0.994 | locus YNL197C, strain WHI3, hits give low values 0.998 | locus YNL224C, strain SQS1, hits give low values 1.02 | locus YOR083W, strain WHI5 (second series), hits give low values 1.02
